# Assay results from PubChem BioAssay (NCATS).
# “And” between values parts separate entries of the source, which are not always exact repeats. Identical values can stand only once. Values without a mark were called inactive. Records with an inconclusive call do not appear. Entries that show only a call come without a potency. The source made the active and inactive calls. Unless noted, calls follow the shape of the dose curve; as a rule, active = well fitted curve in the direction sought with a large enough effect; inconclusive = small, poorly fitted or top-dose-only effect, or another doubt; inactive = no such curve, though single readings can be large; an effect the other way counts as inactive or inconclusive.
# Experiments:
# [1] = biological target: Beta-2 adrenergic receptor (Homo sapiens) (UniProt P07550); test: qHTS validation assay of beta-arrestin-biased ligands of beta2-adrenergic receptor (AID 485366)
# Beta-2 adrenergic receptor (Homo sapiens), sequence (P07550 whole entry, looked up): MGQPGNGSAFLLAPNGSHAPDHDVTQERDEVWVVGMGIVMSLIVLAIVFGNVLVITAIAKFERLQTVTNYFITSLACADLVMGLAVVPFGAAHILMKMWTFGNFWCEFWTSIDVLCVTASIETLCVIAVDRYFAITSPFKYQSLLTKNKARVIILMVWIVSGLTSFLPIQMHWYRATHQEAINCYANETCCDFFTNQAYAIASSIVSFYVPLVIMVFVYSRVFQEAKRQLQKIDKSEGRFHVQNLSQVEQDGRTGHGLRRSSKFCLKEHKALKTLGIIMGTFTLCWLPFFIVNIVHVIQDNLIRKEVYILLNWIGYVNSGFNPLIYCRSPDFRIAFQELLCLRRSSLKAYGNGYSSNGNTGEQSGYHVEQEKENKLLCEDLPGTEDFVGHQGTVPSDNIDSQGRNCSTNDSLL
# How it was run: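 Compound series up to 46 microM applied to beta2-AR/beta-arrestin Tango cells, 18 hr, 37 degrees C, 5% CO2. Read-out: tTA-driven luciferase luminescence, converted to %Activity; concentration-response curves assigned curve classes.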
# [2] = Quantitative high throughput screen for delayed death inhibitors of the malarial parasite plastid, 96 hour incubation (AID 488745); also: nearly all actives have a fitted effect of over 70% in size; also: potency is read from the fitted curve at half-maximal effect
# How it was run: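 Readout is firefly luciferase luminescence from an integrated reporter in P. falciparum; lower signal marks inhibited growth. Cultures at 2% hematocrit and 0.1% parasitemia were treated with compound across two generations (96 h, 37 C, 5% CO2).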
# [3] = Quantitative high throughput screen for delayed death inhibitors of the malarial parasite plastid, 48 hour incubation (AID 488752); also: nearly all actives have a fitted effect of over 65% in size
# How it was run: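 First, compound was pinned into RPMI 1640 medium containing 0.5% Albumax. Next, reporter-parasite-infected erythrocytes were added to 2% hematocrit and 0.1% parasitemia. After 48 h at 37 C under 5% CO2, luciferase detection reagent was added and luminescence read.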
# [4] = biological target: Thioredoxin reductase 1, cytoplasmic (Rattus norvegicus) (UniProt O89049); test: qHTS Assay for Substrates of Mammalian Selenoprotein Thioredoxin Reductase 1 (TrxR1) (AID 488772);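 also: series mostly up to about 57 µM; a drop in NADPH fluorescence below the no-compound background marks a TrxR1 substrate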
# Thioredoxin reductase 1, cytoplasmic (Rattus norvegicus), sequence (O89049 whole entry, looked up): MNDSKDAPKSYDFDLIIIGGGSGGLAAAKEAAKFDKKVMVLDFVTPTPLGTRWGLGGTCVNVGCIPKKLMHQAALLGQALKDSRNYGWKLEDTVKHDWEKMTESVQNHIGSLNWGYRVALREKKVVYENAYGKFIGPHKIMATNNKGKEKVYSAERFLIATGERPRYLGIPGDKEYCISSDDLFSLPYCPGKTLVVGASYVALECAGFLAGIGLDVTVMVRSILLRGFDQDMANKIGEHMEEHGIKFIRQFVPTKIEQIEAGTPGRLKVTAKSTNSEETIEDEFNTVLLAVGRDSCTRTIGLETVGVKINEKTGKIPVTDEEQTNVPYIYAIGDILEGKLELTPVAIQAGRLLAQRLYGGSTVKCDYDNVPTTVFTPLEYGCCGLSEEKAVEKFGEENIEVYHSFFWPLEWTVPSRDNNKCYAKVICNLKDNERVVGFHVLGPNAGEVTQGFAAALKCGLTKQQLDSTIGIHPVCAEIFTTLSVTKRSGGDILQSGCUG
# How it was run: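 In this dual-purpose format, potential substrates are identified from the first fluorescence read after selenite addition, not from the 8-minute delta. Rat enzyme is preincubated with NADPH and then with compound at ~22 deg C.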
# [5] = biological target: Thioredoxin reductase 1, cytoplasmic (Rattus norvegicus) (UniProt O89049); test: qHTS Assay for Inhibitors of Mammalian Selenoprotein Thioredoxin Reductase 1 (TrxR1) (AID 488773); details: Potency: inhibition;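 also: drop in NADPH fluorescence over an 8 min run after selenite addition; series mostly up to about 57 µM; nearly all actives have a fitted effect of over 40% in size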
# How it was run: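 Inhibition is scored from the loss of NADPH fluorescence between first and last reads of an 8-min kinetic run. Selenite (400 uM) was the substrate, added after 15 min compound preincubation at room temperature.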
# [6] = biological target: Flap endonuclease 1 (Homo sapiens) (UniProt P39748); test: qHTS Validation Assay for the Inhibitors of Human Flap endonuclease 1 (FEN1) (AID 488816)
# Flap endonuclease 1 (Homo sapiens), sequence (P39748 whole entry, looked up): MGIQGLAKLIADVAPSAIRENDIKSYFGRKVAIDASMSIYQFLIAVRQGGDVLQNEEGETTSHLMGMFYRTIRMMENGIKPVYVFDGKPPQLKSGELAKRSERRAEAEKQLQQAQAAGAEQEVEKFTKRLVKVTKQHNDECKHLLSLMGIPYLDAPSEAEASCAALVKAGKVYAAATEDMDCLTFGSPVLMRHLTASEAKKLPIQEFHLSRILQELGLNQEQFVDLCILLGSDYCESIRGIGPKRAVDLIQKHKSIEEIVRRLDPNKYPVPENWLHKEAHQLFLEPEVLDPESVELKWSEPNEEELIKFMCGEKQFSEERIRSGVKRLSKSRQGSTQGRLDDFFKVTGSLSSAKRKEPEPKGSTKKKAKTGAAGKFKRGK
# How it was run: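 qHTS format: compounds and 10 nM FEN1 incubated 15 min at room temperature before adding 50 nM substrate. Cleavage followed by reads at 0 and 15 min; normalized data fitted to a four-parameter Hill curve.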
# [7] = biological target: M-phase phosphoprotein 8 (Homo sapiens) (UniProt Q99549); test: qHTS Validation Assay for Inhibitors for MPP8 Chromodomain Interactions with Methylated Histone Tails (AID 488949); also: nearly all actives have a fitted effect of over 55% in size; also: potency is read from the fitted curve at half-maximal effect
# How it was run: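 Disruption of the preformed MPP8–trimethyl-H3K9 peptide complex (both 50 nM, 30 min, RT) is measured after 30 min compound exposure, using AlphaScreen proximity beads; aurintricarboxylic acid titration serves as plate control.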
# [8] = biological target: Chromobox protein homolog 1 (Homo sapiens) (UniProt P83916); test: qHTS Validation Assay for Inhibitors of HP1-beta Chromodomain Interactions with Methylated Histone Tails (AID 488953); also: nearly all actives have a fitted effect of over 50% in size; also: potency is read from the fitted curve at half-maximal effect
# Chromobox protein homolog 1 (Homo sapiens), sequence (P83916 whole entry, looked up): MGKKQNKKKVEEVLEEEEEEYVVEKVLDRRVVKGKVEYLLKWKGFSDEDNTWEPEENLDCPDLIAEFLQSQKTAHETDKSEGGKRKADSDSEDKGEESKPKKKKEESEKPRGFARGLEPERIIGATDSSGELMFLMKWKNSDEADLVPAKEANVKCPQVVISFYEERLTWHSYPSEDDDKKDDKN
# How it was run: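 Disruption of preformed HP1-beta:H3K9me3 peptide complexes (both 50 nM, PBS pH 7.4 with 0.01% Tween-20) is measured by AlphaScreen after 30 min compound exposure at room temperature, using streptavidin donor and nickel chelate acceptor beads at 10 ug/mL final.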
# [9] = biological target: Methanococcus maripaludis chaperonin (MmCpn) (UniProt Q6LX38); test: High-Throughput Screening for Modulators of Cytosolic Chaperonin Activity: MmCpn Primary Screen (AID 488978);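 also: 50 nM MmCpn enzyme hydrolysing 30 µM ATP at 37 °C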
# Methanococcus maripaludis chaperonin (MmCpn), sequence (Q6LX38 1-543): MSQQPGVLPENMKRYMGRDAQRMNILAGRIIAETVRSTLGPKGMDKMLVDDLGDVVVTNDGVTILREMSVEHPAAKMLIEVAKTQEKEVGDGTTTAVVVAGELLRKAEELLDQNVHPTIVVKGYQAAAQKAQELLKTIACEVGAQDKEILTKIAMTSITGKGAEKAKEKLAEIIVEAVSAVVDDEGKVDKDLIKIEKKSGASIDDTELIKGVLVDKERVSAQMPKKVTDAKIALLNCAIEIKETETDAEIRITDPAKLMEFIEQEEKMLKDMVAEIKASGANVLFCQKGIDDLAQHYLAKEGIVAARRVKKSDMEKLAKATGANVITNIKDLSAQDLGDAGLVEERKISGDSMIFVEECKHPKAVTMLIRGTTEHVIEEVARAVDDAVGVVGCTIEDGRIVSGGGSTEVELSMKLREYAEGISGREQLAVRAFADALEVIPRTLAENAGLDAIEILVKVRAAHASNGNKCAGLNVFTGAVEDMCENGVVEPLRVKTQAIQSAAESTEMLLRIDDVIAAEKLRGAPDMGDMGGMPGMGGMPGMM
# How it was run: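 Measures ATPase turnover of the M. maripaludis chaperonin (50 nM final) against 30 uM ATP over 10 min at 37C, with compound added 5 min beforehand at room temperature. ADP is quantified by HTRF immunodetection.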
# [10] = biological target: Transient receptor potential cation channel subfamily V member 1 (Homo sapiens) (UniProt Q8NER1); test: HTS Assay for Compounds that Act as Enhancers of the Vanilloid Receptor 1 (AID 488979)
# Transient receptor potential cation channel subfamily V member 1 (Homo sapiens), sequence (Q8NER1 whole entry, looked up): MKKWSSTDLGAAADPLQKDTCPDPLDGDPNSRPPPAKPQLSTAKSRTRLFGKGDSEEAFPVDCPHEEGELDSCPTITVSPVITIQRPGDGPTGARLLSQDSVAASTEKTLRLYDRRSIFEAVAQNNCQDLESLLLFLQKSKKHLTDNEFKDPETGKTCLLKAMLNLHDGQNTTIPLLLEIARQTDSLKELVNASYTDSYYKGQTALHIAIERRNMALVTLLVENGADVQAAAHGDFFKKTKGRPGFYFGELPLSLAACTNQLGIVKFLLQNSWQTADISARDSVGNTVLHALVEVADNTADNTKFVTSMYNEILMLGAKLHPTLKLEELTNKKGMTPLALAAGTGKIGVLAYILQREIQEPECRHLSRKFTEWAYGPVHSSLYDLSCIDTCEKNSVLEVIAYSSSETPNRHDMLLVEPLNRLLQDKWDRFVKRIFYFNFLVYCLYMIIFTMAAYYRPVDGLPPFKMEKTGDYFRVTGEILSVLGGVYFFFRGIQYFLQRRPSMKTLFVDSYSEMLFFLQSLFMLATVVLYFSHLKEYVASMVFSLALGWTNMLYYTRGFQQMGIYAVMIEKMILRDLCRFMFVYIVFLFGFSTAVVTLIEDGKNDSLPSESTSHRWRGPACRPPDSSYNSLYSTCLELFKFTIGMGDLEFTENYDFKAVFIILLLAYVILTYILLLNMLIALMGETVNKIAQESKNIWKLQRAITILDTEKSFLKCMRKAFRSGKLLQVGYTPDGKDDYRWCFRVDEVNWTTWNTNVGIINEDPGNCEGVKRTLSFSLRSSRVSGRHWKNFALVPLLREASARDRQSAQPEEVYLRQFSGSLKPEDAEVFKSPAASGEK
# How it was run: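 Calcium influx kinetics via Fluo-8 (480/520 nm) in TRPV1-expressing cells, 2000/well cultured overnight at 35.5C. Compound-alone read 3 min (agonist phase), followed by EC20 capsaicin challenge for 2 min (enhancer phase).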
# [11] = biological target: Thyrotropin receptor (Homo sapiens) (UniProt P16473); test: qHTS Assay for Antagonists of the Thyroid Stimulating Hormone Receptor (AID 488980); also: series mostly up to about 58 µM
# Thyrotropin receptor (Homo sapiens), sequence (P16473 whole entry, looked up): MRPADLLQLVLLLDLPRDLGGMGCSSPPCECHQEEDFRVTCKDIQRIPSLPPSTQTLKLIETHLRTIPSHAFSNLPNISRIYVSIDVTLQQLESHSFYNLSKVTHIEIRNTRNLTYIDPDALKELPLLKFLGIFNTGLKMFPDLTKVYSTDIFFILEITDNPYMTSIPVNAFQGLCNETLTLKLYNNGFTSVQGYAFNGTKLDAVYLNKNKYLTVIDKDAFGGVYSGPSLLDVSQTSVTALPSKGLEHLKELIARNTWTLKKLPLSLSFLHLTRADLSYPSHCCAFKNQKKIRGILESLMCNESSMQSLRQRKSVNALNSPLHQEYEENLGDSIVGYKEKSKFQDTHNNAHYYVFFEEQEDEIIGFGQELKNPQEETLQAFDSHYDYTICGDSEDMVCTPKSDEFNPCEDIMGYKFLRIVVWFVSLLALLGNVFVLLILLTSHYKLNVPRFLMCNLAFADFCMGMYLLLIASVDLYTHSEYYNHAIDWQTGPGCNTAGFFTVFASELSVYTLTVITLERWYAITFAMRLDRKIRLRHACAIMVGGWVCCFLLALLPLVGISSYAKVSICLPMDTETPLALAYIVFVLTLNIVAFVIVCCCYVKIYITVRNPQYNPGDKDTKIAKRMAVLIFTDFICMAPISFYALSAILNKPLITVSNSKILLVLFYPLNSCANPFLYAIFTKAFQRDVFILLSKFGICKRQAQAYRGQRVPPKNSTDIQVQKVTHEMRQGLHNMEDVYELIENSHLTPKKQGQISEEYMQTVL
# How it was run: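 Cells expressing human TSHR (HEK293) are dispensed in HBSS/HEPES containing 70 uM RO 20-1724, compound is added, then TSH at EC80 (4 nM final). Antibody in lysis buffer follows, 30 minutes at room temperature before HTRF detection.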
# [12] = biological target: D(1A) dopamine receptor (Homo sapiens) (UniProt P21728); test: HTS Assay for Allosteric Agonists of the Human D1 Dopamine Receptor: Primary Screen for Agonists (AID 488981)
# D(1A) dopamine receptor (Homo sapiens), sequence (P21728 whole entry, looked up): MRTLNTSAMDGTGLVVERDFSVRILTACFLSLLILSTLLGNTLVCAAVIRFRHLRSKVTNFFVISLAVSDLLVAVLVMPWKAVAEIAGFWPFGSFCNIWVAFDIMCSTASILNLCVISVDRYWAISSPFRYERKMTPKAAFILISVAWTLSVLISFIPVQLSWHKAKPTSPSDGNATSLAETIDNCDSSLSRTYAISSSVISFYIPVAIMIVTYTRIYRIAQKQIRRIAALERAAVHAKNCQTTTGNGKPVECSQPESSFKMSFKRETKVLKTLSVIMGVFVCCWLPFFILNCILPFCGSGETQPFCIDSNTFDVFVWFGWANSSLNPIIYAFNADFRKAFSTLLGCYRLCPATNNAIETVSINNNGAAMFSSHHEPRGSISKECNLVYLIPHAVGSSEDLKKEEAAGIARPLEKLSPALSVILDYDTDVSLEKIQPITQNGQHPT
# How it was run: (§1)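 Calcium flux in an inducible, force-coupled HEK293 Trex D1 line (overnight at 30 C): agonist mode is the 180 s kinetic read after compound; potentiator mode is the following 180 s read after dopamine at EC20.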
# [13] = biological target: D(1A) dopamine receptor (Homo sapiens) (UniProt P21728); test: HTS Assay for Allosteric Agonists of the Human D1 Dopamine Receptor: Primary Screen for Potentiators (AID 488982); also: potency is read from the fitted curve at half-maximal effect
# How it was run: as §1
# [14] = biological target: D(1A) dopamine receptor (Homo sapiens) (UniProt P21728); test: HTS Assay for Allosteric Agonists of the Human D1 Dopamine Receptor: Primary Screen for Antagonists (AID 488983);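 also: calcium flux response to an EC80 dopamine challenge measured with no-wash dye; nearly all actives have a fitted effect of over 65% in size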
# How it was run: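 Kinetic fluorescence at 1 cycle/sec tracked intracellular calcium in force-coupled, tetracycline-inducible HEK293 T-REx D1 cells. Loss of response to an EC80 dopamine dose, given 180 s after compound, marked antagonists.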
# [15] = Validation screen for small molecules that induce genotoxicity in human embryonic kidney (HEK293T) cells expressing luciferase-tagged ELG1 (AID 493106)
# How it was run: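 Cells were dispensed at 2,000 per well, then 23 nL compound or DMSO was pinned in. After 16 hr at 37 °C and 5% CO2, ONE-Glo reagent was added. Luciferase activity was measured following 30 min at room temperature.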
# [16] = biological target: ATPase family AAA domain-containing protein 5 (Homo sapiens) (UniProt Q96QE3); test: Validation screen for small molecules that inhibit ELG1-dependent DNA repair in human embryonic kidney (HEK293T) cells expressing luciferase-tagged ELG1 (AID 493107); also: nearly all actives have a fitted effect of over 70% in size; also: potency is read from the fitted curve at half-maximal effect
# How it was run: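 Cells are dispensed in 1536-well format, then 5-fluorouridine and compound are pinned in. After a 16 hr incubation at 37 °C and 5% CO2, ONE-Glo is added and luciferase measured on a CCD imager.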
# [17] = biological target: Thyrotropin-releasing hormone receptor (Homo sapiens) (UniProt P34981); test: qHTS for Small Molecule Agonists and Allosteric Enhancers of Human TRH Receptor: Validation Screen for Agonists (AID 493127;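 active = calcium activation more than 3 SD above the typical response in the agonist read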;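 also: intracellular calcium rise by fluo-8 fluorescence before TRH EC20 addition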); details: TRH receptor agonist cell assay; at 2 µM; hits give high values
# Thyrotropin-releasing hormone receptor (Homo sapiens), sequence (P34981 whole entry, looked up): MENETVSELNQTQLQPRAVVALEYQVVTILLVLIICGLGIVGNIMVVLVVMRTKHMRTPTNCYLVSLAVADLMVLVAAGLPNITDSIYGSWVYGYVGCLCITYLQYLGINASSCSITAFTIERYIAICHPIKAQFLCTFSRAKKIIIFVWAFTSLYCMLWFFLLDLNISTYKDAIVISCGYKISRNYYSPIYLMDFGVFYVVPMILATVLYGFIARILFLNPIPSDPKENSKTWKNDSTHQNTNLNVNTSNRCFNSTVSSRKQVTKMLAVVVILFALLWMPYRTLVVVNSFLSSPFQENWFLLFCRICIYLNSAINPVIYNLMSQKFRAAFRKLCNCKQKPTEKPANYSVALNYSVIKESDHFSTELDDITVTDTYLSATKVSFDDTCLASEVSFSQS
# How it was run: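 Compounds are added by online pintool to dye-loaded TRHR cells while fluorescence is recorded every second. A rise in calcium signal during the agonist read marks activation; a later 10 nM TRH addition (EC20) serves the separate enhancer mode.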
# [18] = biological target: ATP-dependent 6-phosphofructokinase (Trypanosoma brucei brucei) (UniProt O15648); test: qHTS Validation Assay to Find Inhibitors of T. brucei phosphofructokinase (AID 485368); also: potency is read from the fitted curve at half-maximal effect
# ATP-dependent 6-phosphofructokinase (Trypanosoma brucei brucei), sequence (O15648 whole entry, looked up): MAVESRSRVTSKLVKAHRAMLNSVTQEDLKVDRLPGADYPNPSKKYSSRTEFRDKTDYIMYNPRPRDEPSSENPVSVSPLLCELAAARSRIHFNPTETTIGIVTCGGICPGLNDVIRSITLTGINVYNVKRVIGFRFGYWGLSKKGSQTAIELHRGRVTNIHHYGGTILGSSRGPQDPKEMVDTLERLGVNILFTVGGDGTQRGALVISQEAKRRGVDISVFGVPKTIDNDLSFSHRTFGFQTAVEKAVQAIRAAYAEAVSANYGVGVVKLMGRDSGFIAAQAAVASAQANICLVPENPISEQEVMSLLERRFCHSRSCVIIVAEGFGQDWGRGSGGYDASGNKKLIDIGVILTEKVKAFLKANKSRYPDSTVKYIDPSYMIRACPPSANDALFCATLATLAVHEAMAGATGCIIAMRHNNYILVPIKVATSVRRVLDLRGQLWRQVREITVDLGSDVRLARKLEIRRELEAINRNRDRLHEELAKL
# How it was run: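 qHTS format, up to 57 uM. PFK 1.25 nM; F6P 0.5 mM; ATP 0.1 mM; 5 mM MgCl2, 0.01% Tween20, 0.1% BSA; 0.1 M TEA pH 8.0; 45 min RT; ADP-Glo readout; no-enzyme control = full inhibition.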
Compound,outcome [1],Potency [2],Potency [3],outcome [4],Potency [5],Potency [6],Potency [7],Potency [8],outcome [9],outcome [10],outcome [11],Potency [12],Potency [13],Potency [14],Potency [15],Potency [16],activation [17],Potency [18]
O=C(O)C1CCNCC1,inactive,inactive,inactive,inactive,inactive,inactive,inactive,inactive,inactive,inactive,inactive,inactive,inactive,inactive,inactive,inactive,-0.188%,
O=c1cc(-c2ccccc2)[nH]c2nc(Cl)ccc12,inactive,inactive,inactive,inactive,inactive,inactive,inactive,inactive,inactive,inactive,inactive,inactive,inactive,inactive,inactive,,,
Cn1c(=O)c2[nH]c(C3CCCC3)nc2n(C)c1=O,inactive,inactive,inactive,inactive,inactive,inactive,inactive,inactive,inactive,inactive,inactive,inactive,inactive,inactive,inactive,inactive,0.125%,
CCCCS(=N)(=O)CC[C@H](N)C(=O)O (stereo partly specified),inactive,inactive,inactive,inactive,inactive,inactive,inactive,inactive,inactive,inactive,inactive,inactive,inactive,,inactive,,-2.62%,
CCCCCC[C@@H]([C@@H](C)O)n1cnc2c(N)ncnc21,inactive,,,inactive,inactive,,inactive,,inactive,inactive,inactive,inactive,inactive,inactive,inactive,inactive,0.875%,inactive
NC(N)=NC(N)=Nc1cccc(Cl)c1,inactive,9.28 µM (active),inactive,inactive,inactive,inactive,inactive,inactive,inactive,inactive,inactive,inactive,inactive,inactive,inactive,inactive,1.62%,
Nc1ncnc2c1nc(Br)n2C1OC2COP(=O)(O)O[C@@H]2C1O (stereo partly specified),inactive,,,inactive,inactive,,inactive,inactive,inactive,,,inactive,,inactive,inactive,inactive,,inactive
N#C/C(=C\c1ccc(O)c(O)c1)C(=O)NCCc1ccccc1,inactive,,,inactive,,inactive,11.2 µM (active) and 18.9 µM (active),10 µM (active),inactive,inactive,inactive,inactive,inactive,inactive,,inactive,0.438%,15.1 µM (active)
NCCCNCCCCNCCCN,inactive,inactive,inactive,inactive,inactive,inactive,inactive,inactive,inactive,inactive,inactive,inactive,inactive,inactive,inactive,inactive,0.688%,
c1ccc(C(NCc2cccnc2)(c2ccccc2)c2ccccc2)cc1,inactive,,,inactive,inactive,,inactive,inactive,inactive,,,inactive,4.11 µM (active),,inactive,,,inactive
N=C(N)SCCN,inactive,inactive,inactive,inactive,inactive,inactive,inactive,inactive,inactive,inactive,inactive,inactive,inactive,,inactive,inactive,,
C[N+](C)(C)CC=O,inactive,inactive,inactive,inactive,inactive,inactive,inactive,inactive,inactive,inactive,inactive,inactive,inactive,,inactive,inactive,1.56%,
NC1(C(=O)O)CC1,inactive,inactive,inactive,inactive,inactive,inactive,inactive,inactive,inactive,inactive,inactive,inactive,inactive,inactive,inactive,inactive,0.688%,
NC1CCN(O)C1=O (stereo unspecified),inactive,inactive,inactive,inactive,inactive,inactive,inactive,inactive,inactive,inactive,inactive,inactive,inactive,inactive,inactive,,,
CC(=O)O[C@H]1CC2(C)[C@@H](C[C@@H](O)[C@H]3[C@@]4(C)CC[C@@H](O)[C@@H](C)[C@@H]4CC[C@@]32C)C1=C(CCC=C(C)C)C(=O)O (stereo partly specified),inactive,inactive,inactive,inactive,inactive,inactive,inactive,inactive,inactive,inactive,inactive,inactive,inactive,inactive,inactive,inactive,1.06%,
O=C(O)[C@H]1NCCC[C@H]1C(=O)O,inactive,inactive,inactive,inactive,inactive,inactive,inactive,inactive,inactive,inactive,inactive,inactive,inactive,inactive,inactive,inactive,-0.188%,
COc1ccc(-c2cc3ncc(C)n3c(Nc3ncccc3C(N)=O)n2)cc1OC,inactive,,,inactive,,inactive,inactive,inactive,inactive,,,inactive,inactive,inactive,inactive,1.03 µM (active),,inactive
